# Measurements: the supplement of paper PMC6331611
# ± gives the standard deviation of the averaged measurements. Over roughly 1,600 compounds, “normalized growth (OD600, IQM-normalized) in LPM” has its median near 1; the lowest 2% begin near 0.014. The full list was thinned out, with the lowest values kept by preference.
# System: Salmonella enterica serovar Typhimurium SL1344
# Assay: normalized growth (OD600, IQM-normalized) in LPM (fraction of plate interquartile mean); higher = more bacterial growth (less inhibition)
# Settings: LPM pH 5.8; 10 µM; 16 h
row,SMILES,normalized growth
1,CSCC[C@H](NC(=O)[C@H](Cc1c[nH]c2ccccc12)NC(=O)CCNC(=O)OC(C)(C)C)C(=O)N[C@@H](CC(=O)O)C(=O)N[C@@H](Cc1ccccc1)C(N)=O,1.09 ± 0.026
2,C[C@@H]1CN(c2c(F)c(N)c3c(=O)c(C(=O)O)cn(C4CC4)c3c2F)C[C@H](C)N1,0.0193 ± 0.0046
3,NC1CCN(c2c(F)cc3c(=O)c(C(=O)O)cn(C4CC4)c3c2Cl)C1 (stereo unspecified),0.0132 ± 0.00024
4,CC(NCCC(c1ccccc1)c1ccccc1)c1ccccc1 (stereo unspecified),0.976 ± 0.038
5,CCn1cc(C(=O)O)c(=O)c2cc(F)c(N3CCNC(C)C3)c(F)c21 (stereo unspecified),0.0416 ± 0.00075
6,CC(C)OC(=O)CCC/C=C\C[C@@H]1[C@@H](/C=C/[C@@H](O)COc2cccc(C(F)(F)F)c2)[C@H](O)C[C@@H]1O,1.032 ± 0.0058
7,CC(=O)Nc1c(I)cc(I)c(C(=O)O)c1I,0.949 ± 0.12
8,CC(=O)OC1CC2CCC1(C)C2(C)C (stereo unspecified),1.21 ± 0.048
9,COc1c(C)c2c(c(O)c1C/C=C(\C)CCC(=O)OCCN1CCOCC1)C(=O)OC2,1.01 ± 0.035
10,O=C(Nc1ccccc1)OCC(CN1CCCCC1)OC(=O)Nc1ccccc1 (stereo unspecified),0.903 ± 0.047
11,COc1ccc2cc1Oc1ccc(cc1)C[C@H]1c3c(cc4c(c3Oc3cc5c(cc3OC)CCN(C)[C@@H]5C2)OCO4)CCN1C,0.938 ± 0.024
12,CCCCCCCCCCCCCCCCCCCCCCO,1.11 ± 0.1
13,CC(=O)Oc1cccc(C)c1 [meta-CRESYL ACETATE],0.995 ± 0.048
14,CC(C)c1nc(N(C)S(C)(=O)=O)nc(-c2ccc(F)cc2)c1/C=C/[C@@H](O)C[C@@H](O)CC(=O)O,1.03 ± 0.097
15,CC1=CC(=O)c2ccccc2C1=O,0.984 ± 0.017
16,N[C@@H](Cc1cc(I)c(Oc2cc(I)c(O)c(I)c2)c(I)c1)C(=O)O,1.03 ± 0.039
17,Oc1c(I)cc(I)c2cccnc12,0.58 ± 0.02
18,CC1(C)S[C@@H]2[C@H](N3C(=O)[C@@H](c4ccccc4)NC3(C)C)C(=O)N2[C@H]1C(=O)O,0.976 ± 0.053
19,Nc1[nH]cnc2ncnc1-2,0.993 ± 0.02
20,C[C@@H](O)CN(CCN(C[C@@H](C)O)C[C@@H](C)O)C[C@@H](C)O,1.17 ± 0.054
21,C=NC(C(=O)NC1C(=O)N2C1SC(C)(C)C2C(=O)O)c1ccccc1 (stereo unspecified),0.913 ± 0.058
22,COc1c(N2C[C@@H]3CCCN[C@@H]3C2)c(F)cc2c(=O)c(C(=O)O)cn(C3CC3)c12,0.0131 ± 0.0045
23,Cc1cc(NS(=O)(=O)c2ccc(N)cc2)no1,1.01 ± 0.022
24,O=C([O-])[C@H]1/C(=C/CO)O[C@@H]2CC(=O)N21.[Li+],1.12 ± 0.076
25,C=CC[C@@H]1/C=C(\C)C[C@H](C)C[C@H](OC)[C@H]2O[C@@](O)(C(=O)C(=O)N3CCCC[C@H]3C(=O)O[C@H](/C(C)=C/[C@@H]3CC[C@@H](O)[C@H](OC)C3)[C@H](C)[C@@H](O)CC1=O)[C@H](C)C[C@@H]2OC,0.857 ± 0.044
26,O=C1c2ccccc2C(=O)C1c1ccc(Br)cc1,0.935 ± 0.066

row,SMILES,normalized growth
1,CC(=O)N(CC(O)CO)c1c(I)c(C(=O)NCCO)c(I)c(C(=O)NCC(O)CO)c1I (stereo unspecified),1.05 ± 0.036
2,C#C[C@]1(OC(C)=O)CC[C@H]2[C@@H]3CCC4=CC(=O)CC[C@@H]4[C@H]3CC[C@@]21C,1.14 ± 0.03
3,CCCNC(C)(C)COC(=O)c1ccccc1,0.983 ± 0.027
4,C[C@@H]1NC(=O)[C@@H](N)CNC(=O)[C@H](C2CCNC(=N)N2)NC(=O)/C(=C/NC(N)=O)NC(=O)[C@H](CNC(=O)CC(N)CCCN)NC1=O.N=C1NCC[C@H]([C@@H]2NC(=O)/C(=C/NC(N)=O)NC(=O)[C@H](CNC(=O)C[C@@H](N)CCCN)NC(=O)[C@H](CO)NC(=O)[C@@H](N)CNC2=O)N1,0.985 ± 0.046
5,Oc1ccc(Cl)c2cccnc12,0.847 ± 0.037
6,CC(=O)OCC(=O)[C@@]1(O)CC[C@H]2[C@@H]3CCC4=CC(=O)C=C[C@]4(C)[C@@]3(Cl)[C@@H](Cl)C[C@@]21C,0.894 ± 0.024
7,CCn1nc(C(=O)O)c(=O)c2cc3c(cc21)OCO3,0.00789 ± 0.00035
8,CC(=O)Nc1ccc(OC(C)=O)cc1,1.05 ± 0.08
9,CC[N+](C)(CC)CCOC(=O)C(O)(c1ccccc1)C1CCCCC1 (stereo unspecified),1.1 ± 0.03
10,CC(=O)OCC(=O)[C@@]1(O)[C@@H](C)C[C@H]2[C@@H]3CCC4=CC(=O)C=C[C@]4(C)[C@@]3(F)[C@@H](O)C[C@@]21C,1.01 ± 0.033
11,O=C(COc1ccc(Cl)cc1)N1CCN(Cc2ccc3c(c2)OCO3)CC1,0.928 ± 0.019
12,C[C@@H]1CN(c2c(F)c(F)c3c(=O)c(C(=O)O)cn(C4CC4)c3c2F)C[C@H](C)N1,0.0487 ± 0.0099
13,CC(C)C[C@@H]1NC(=O)[C@H](CCCN)NC(=O)[C@H](C(C)C)NC(=O)[C@H](Cc2ccc(O)cc2)N[C@@H](CCC(=O)O)C(=O)N[C@@H](CC(N)=O)C(=O)[C@@H](Cc2ccccc2)NC(=O)[C@H](Cc2ccccc2)NC(=O)[C@@H]2CCCN2C(=O)[C@@H](Cc2ccccc2)NC1=O,0.992 ± 0.1
14,Cc1c(OCC(F)(F)F)ccnc1C[S@@+]([O-])c1nc2ccccc2[nH]1,0.967 ± 0.085
15,O=C(OOC(=O)c1ccccc1)c1ccccc1,1.08 ± 0.046
16,S=C1SCN(Cc2ccccc2)CN1Cc1ccccc1,1.11 ± 0.061
17,C#CC1(O)CC[C@H]2[C@@H]3CCC4=CC(=O)CC[C@@H]4[C@H]3CC[C@@]21CC (stereo partly specified),0.941 ± 0.024
18,CCOC(=O)O[C@]1(C(=O)COC(=O)CC)CC[C@H]2[C@@H]3CCC4=CC(=O)C=C[C@]4(C)[C@H]3[C@@H](O)C[C@@]21C,1 ± 0.03
19,CC(=O)Oc1cc2c(s1)CCN(C(C(=O)C1CC1)c1ccccc1F)C2 (stereo unspecified),1.08 ± 0.1
20,C#C[C@]1(O)CC[C@H]2[C@@H]3CCc4cc(OC5CCCC5)ccc4[C@H]3CC[C@@]21C,0.954 ± 0.1
21,Cc1nc(-c2ccc(OCC(C)C)c(C#N)c2)sc1C(=O)O,1.02 ± 0.038
22,CCC(=O)OCC(=O)[C@@]1(OC(=O)CC)[C@H](C)CC2C3C([C@@H](O)C[C@@]21C)[C@@]1(C)C=CC(=O)C=C1C[C@H]3Cl (stereo partly specified),1.03 ± 0.019
23,CC(C)(S)[C@@H](N)C(=O)O,1.083 ± 0.0063
24,CC(C)(C)CC(C)(C)c1ccc(O)c(Cc2ccc(Cl)cc2Cl)c1,0.861 ± 0.066
25,O=C(O)CCNC(=O)c1ccc(/N=N/c2ccc(O)c(C(=O)O)c2)cc1,1 ± 0.051
26,C[C@H]1O[C@H](O[C@H]2[C@H](O)[C@@H](O)[C@@H](O[C@H]3[C@H](O)[C@@H](O)C(O)O[C@@H]3CO)O[C@@H]2CO)[C@H](O)[C@@H](O)[C@@H]1N[C@H]1C=C(CO)[C@@H](O)[C@H](O)[C@H]1O (stereo partly specified),1.07 ± 0.011

row,SMILES,normalized growth
1,COc1c(N2CCNC(C)C2)c(F)cc2c(=O)c(C(=O)O)cn(C3CC3)c12 (stereo unspecified),0.0158 ± 0.0074
2,CC1/C=C/C=C/C=C/C=C/C=C/C=C/C=C/C(OC2O[C@H](C)[C@@H](O)[C@H](N)[C@@H]2O)CC(O)C(C(=O)O)C(O)CC(=O)CC(O)CC(O)CC(O)CC(=O)CCCC(=O)CC(=O)OC1C(C)CC(C)C(O)CC(=O)c1ccc(N)cc1 (stereo partly specified),1.03 ± 0.045
3,CC(=O)Oc1cccc(C(=O)O)c1OC(C)=O,0.912 ± 0.079
4,CCC/C=C\C=C/C(=O)N[C@@H](CC(N)=O)C(=O)NC(CC(N)=O)C(=O)N[C@@H](C(=O)N[C@H](CCCN)C(=O)N[C@@H](C(=O)N[C@@H](C(=O)N[C@@H](C(=O)N[C@H](C(=O)N[C@@H](Cc1ccccc1)C(=O)N[C@H](CCCN)C(=O)NC(C(=O)N[C@H](C(=O)NC(C(=O)NCC(=O)N[C@@H](CC(C)C)C(=O)N[C@H](C)C(=O)NC(C(=O)O)C1CCC(O)C(Cl)C1)C1CCC(O)CC1)[C@H](C)O)C1CCC(O)CC1)[C@H](C)O)C1CCC(O)CC1)C1CCC(O)CC1)[C@H](C)O)C1CCC(O)CC1 (stereo partly specified) [RAMOPLANIN [A2 shown; 2mM]],1.31 ± 0.07
5,Oc1ccc(OCc2ccccc2)cc1,0.91 ± 0.11
6,CC[C@H](c1ccc(O)cc1)[C@@H](CC)c1ccc(O)cc1,1.13 ± 0.018
7,CCC1=C(C)CN(C(=O)NCCc2ccc(S(=O)(=O)NC(=O)N[C@H]3CC[C@H](C)CC3)cc2)C1=O,0.926 ± 0.053
8,CC[C@H](C)[C@H](N)C1=N[C@H](C(=O)N[C@@H](CC(C)C)C(=O)N[C@H](CCC(=O)O)C(=O)N[C@H](C(=O)N[C@H]2CCCCNC(=O)[C@H](CC(N)=O)NC(=O)[C@@H](CC(=O)O)NC(=O)[C@H](Cc3cnc[nH]3)NC(=O)[C@@H](Cc3ccccc3)NC(=O)[C@H]([C@@H](C)CC)NC(=O)[C@@H](CCCN)NC2=O)[C@@H](C)CC)CS1,1.06 ± 0.043
9,CCCc1nc(C)c2c(O)nc(-c3cc(S(=O)(=O)N4CCN(CC)CC4)ccc3OCC)nn12,1.02 ± 0.053
10,COc1cccc2c1C(=O)c1c(O)c3c(c(O)c1C2=O)C[C@@](O)(C(C)=O)C[C@@H]3O[C@H]1C[C@H](N)[C@H](O)[C@H](C)O1,0.946 ± 0.016
11,NC(=O)C1(N2CCCCC2)CCN(CCCC(=O)c2ccc(F)cc2)CC1,1.02 ± 0.051
12,Cc1cccc(C)c1NC(=O)c1ccccc1C(=O)O,1.15 ± 0.12
13,Cc1oc(=O)oc1CN1CCN(c2cc3c(cc2F)c(=O)c(C(=O)O)c2n3C(C)S2)CC1 (stereo unspecified),0.00846 ± 7.6e-05
14,Cc1cnc(C(=O)O)c[n+]1[O-],0.993 ± 0.078
15,OCCN1C[C@H](O)[C@@H](O)[C@H](O)[C@H]1CO,0.993 ± 0.016
16,O=[N+]([O-])c1ccc(O)c2ncccc12,0.00762 ± 0.00015
17,CC1(C)S[C@@H]2[C@H](NC(=O)[C@H](C(=O)O)c3ccsc3)C(=O)N2[C@H]1C(=O)O,1.01 ± 0.022
18,CC(=O)Nc1ccc(S(=O)(=O)c2ccc(NC(C)=O)cc2)cc1,0.889 ± 0.067
19,CC(=O)c1ccc2c(c1)N(CCCN1CCN(CCO)CC1)c1ccccc1S2,0.869 ± 0.053
20,CN(N=O)C(=O)N[C@H]1C(O)O[C@H](CO)[C@@H](O)[C@@H]1O (mixture of isomers),0.929 ± 0.021
21,Cc1cc(C)cc(OCC2CNC(=O)O2)c1 (stereo unspecified),1.02 ± 0.03
22,CCOC(=O)c1ccc(O)cc1,1.02 ± 0.045
23,Nc1cc(C(Cl)=C(Cl)Cl)c(S(N)(=O)=O)cc1S(N)(=O)=O,1.01 ± 0.036
24,CC1(C)O[C@@H]2C[C@H]3[C@@H]4C[C@H](F)C5=CC(=O)C=C[C@]5(C)[C@H]4[C@@H](O)C[C@]3(C)[C@]2(C(=O)CO)O1,0.921 ± 0.042
